The values that follow come from paper PMC5349851, “Combinatorial bZIP dimers display complex DNA-binding specificity landscapes”.

Holding throughout (assay): SELEX-seq (CSI, HT-SELEX, round 3); SELEX-seq: 1x PBS (10 mM phosphate, 137 mM NaCl, 2.7 mM KCl) pH 7.6, 2.5 mM DTT, 50 ng/ul poly dI-dC, 0.1% BSA, 50 nM biotinylated bZIP (1:3 with partner for heterodimers), 100 nM library, room temperature, 1 h, 3 rounds; high values mean tight binding
Common to all, as to conditions: protein: recombinant;recombinant; copies: 1;1; dsDNA, one strand shown

In assay [1] the target is ATF6;ATF6 (Homo sapiens;Homo sapiens, UniProt P18850;P18850 297-371;297-371, |).
Chain of ATF6;ATF6 (P18850 other isoform, or with tags, fused parts or gaps |, chain 1 of 2): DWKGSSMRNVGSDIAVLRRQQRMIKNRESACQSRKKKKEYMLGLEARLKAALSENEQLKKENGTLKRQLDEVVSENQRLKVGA
Chain of ATF6;ATF6 (P18850 other isoform, or with tags, fused parts or gaps |, chain 2 of 2): as the sequence (P18850 other isoform, or with tags, fused parts or gaps |, chain 1 of 2) above
The target in assay [2] is T1, CREB3;CREB3 (Homo sapiens;Homo sapiens, UniProt O43889;O43889 141-221;141-221, |).
T1 sequence 1: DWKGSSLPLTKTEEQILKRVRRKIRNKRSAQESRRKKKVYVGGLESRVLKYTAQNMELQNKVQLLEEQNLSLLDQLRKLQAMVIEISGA
T1 sequence 2: T1 sequence 1

In assay [3] the target is ATF5;ATF6B (Homo sapiens;Homo sapiens, UniProt Q9Y2D1;Q99941 199-275;316-391, |).
Chain of ATF5;ATF6B (Q99941 other isoform, or with tags, fused parts or gaps |): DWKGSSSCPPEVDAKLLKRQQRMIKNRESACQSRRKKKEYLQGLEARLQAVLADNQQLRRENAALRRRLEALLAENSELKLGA
Assay [4] concerns the target T2, ATF5;CREBZF (Homo sapiens;Homo sapiens, UniProt Q9Y2D1;Q9NS37 199-275;195-272, |).
T2 sequence 1: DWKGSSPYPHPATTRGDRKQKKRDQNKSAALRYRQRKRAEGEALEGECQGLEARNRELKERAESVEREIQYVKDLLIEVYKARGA
T2 sequence 2: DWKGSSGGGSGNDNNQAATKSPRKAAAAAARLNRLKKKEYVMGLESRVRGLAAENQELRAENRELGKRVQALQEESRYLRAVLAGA

Assay [5] has as its target ATF6B;ATF6B (Homo sapiens;Homo sapiens, UniProt Q99941;Q99941 316-391;316-391, |).
Assay [6] addresses T3, CREB1;CREB1 (Homo sapiens;Homo sapiens, UniProt P16220;P16220 260-327;260-327, |).
T3 sequence 1: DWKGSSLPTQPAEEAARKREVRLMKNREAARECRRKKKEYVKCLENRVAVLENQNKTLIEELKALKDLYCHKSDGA
T3 sequence 2: T3 sequence 1

Chain of ATF6B;ATF6B (Q99941 other isoform, or with tags, fused parts or gaps |, chain 1 of 2): as the sequence (Q99941 other isoform, or with tags, fused parts or gaps |) above
Chain of ATF6B;ATF6B (Q99941 other isoform, or with tags, fused parts or gaps |, chain 2 of 2): as the sequence (Q99941 other isoform, or with tags, fused parts or gaps |) above

In the case of ATGACGCAAT, the binding signal was 0.00207 relative CSI intensity (max = 1) in assay [1], 0.00195 relative CSI intensity (max = 1) in assay [2], 0.00498 relative CSI intensity (max = 1) in assay [3] and 0.0123 relative CSI intensity (max = 1) in assay [4].

For the sequence ATGACGGAAT, the binding signal in assay [4] was 0.0025 relative CSI intensity (max = 1).

Consider ATGATGCAAT, for which the results for the binding signal in assay [3] and in assay [4] were 0.0122 relative CSI intensity (max = 1) and 0.00335 relative CSI intensity (max = 1), respectively.

As for ATGACGTAAT, the binding signal was 0.00248 relative CSI intensity (max = 1) in assay [5]; 0.0093 relative CSI intensity (max = 1) in assay [1]; 0.00977 relative CSI intensity (max = 1) in assay [6]; 0.0113 relative CSI intensity (max = 1) in assay [2]; 0.0108 relative CSI intensity (max = 1) in assay [3]; 0.0175 relative CSI intensity (max = 1) in assay [4].

With CCTGACGTCA, the binding signal in assay [5] was 0.00121 relative CSI intensity (max = 1); in assay [1], 0.00545 relative CSI intensity (max = 1); in assay [6] it was 0.0218 relative CSI intensity (max = 1); in assay [2] it was 0.0218 relative CSI intensity (max = 1); in assay [3] it was 0.0183 relative CSI intensity (max = 1); in assay [4] it was 0.0084 relative CSI intensity (max = 1).

Turning to ATGACGTCAT, the binding signal in assay [5] was 0.0846 relative CSI intensity (max = 1); in assay [1], 0.437 relative CSI intensity (max = 1); in assay [6], 0.577 relative CSI intensity (max = 1); in assay [2] it was 0.325 relative CSI intensity (max = 1); in assay [3], 1 relative CSI intensity (max = 1); in assay [4], 1 relative CSI intensity (max = 1).
